# Laboratory results from PubChem BioAssay AID540313 (Sanford-Burnham Center for Chemical Genomics, 2011).
# Out of some 2,500 compounds screened, fewer than 10 were called active.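 How the source made its calls: active means inhibition of at least 30% at 20 µM; inactive means the rest.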 A selection follows.
# Assay: colorimetric readout interference by compounds, confirmation, artefact control for Scp-1 inhibitor project, biochemical, single concentration (AID 540313);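 further: compounds added after enzyme reaction finished so only phosphate colour detection is probed; plate controls were DMSO wells with completed Scp-1 reaction for no effect and substrate wells lacking enzyme for full effect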
# Conditions: Colorimetric interference counterscreen, malachite green absorbance 630 nm; at 20 µM; stronger effect = higher value
row,Structure (SMILES),apparent inhibition (interference)
1,O=c1c2cc(-c3ccccc3)sc2nc2n1N=C(c1cccs1)CS2,-15.6% (inactive)
2,O=C(c1ccc(CS(=O)(=O)c2ccccc2)o1)N1CCN(c2ccccc2)CC1,-14.5% (inactive)
3,Cc1ccc(C(=O)NNC(=O)c2cc3cc4ccccc4nc3s2)cc1,-12.3% (inactive)
4,N#CC1=C(SCc2ccccc2)NC(=O)C(C#N)C12CCCC2 (stereo unspecified),-3.5% (inactive)
5,COc1cccc2sc(N(CCCN(C)C)C(=O)C(c3ccccc3)c3ccccc3)nc12,-9.56% (inactive)
6,CN(c1ccccc1)S(=O)(=O)c1ccc(Cl)c(C(=O)OCC(=O)NCc2ccco2)c1,-22.8% (inactive)
7,Nn1cnnc1N/N=C/c1cc([N+](=O)[O-])c(Cl)cc1Cl,2.55% (inactive)
8,O=C(COC(=O)/C=C/c1ccc(Br)o1)Nc1cccc(S(=O)(=O)N2CCOCC2)c1,-18.6% (inactive)
9,Cc1nnc(SCC(=O)Nc2ccc(S(=O)(=O)Nc3ccc(Cl)nn3)cc2)s1,-18.9% (inactive)
10,O=C(COC(=O)CCC(=O)c1cccs1)NCc1ccco1,-8.73% (inactive)
11,COCCCNc1nc2ccccc2nc1NS(=O)(=O)c1ccc(F)cc1,-12.6% (inactive)
12,O=S(=O)(Nc1ccccc1Cl)c1cccc2nsnc12,-11.2% (inactive)
13,CC(NC(=O)CC1SC(N)=NC1=O)c1ccccc1 (stereo unspecified),-25.2% (inactive)
14,O=C(O)c1ccc(N/N=C/c2ccc3ncccc3c2)cc1,-19.2% (inactive)
15,ON=C1/C(=N\O)CC2(C/C1=N/O)OCCO2,-6.8% (inactive)
16,O=C(Nc1cc(S(=O)(=O)N2CCCCC2)ccc1Cl)C1COc2ccccc2O1 (stereo unspecified),-8.46% (inactive)
17,Cc1nn(-c2cc(Cl)ccc2N)c(=O)c2ccccc12,-5.43% (inactive)
18,Cc1ccc(CN2CCN(c3ccccc3Cl)CC2)o1,-14.5% (inactive)
19,CN(CC(=O)Nc1cccc(F)c1)C(=O)C1CC(=O)N(CCc2ccccc2)C1 (stereo unspecified),-6.79% (inactive)

row,Structure (SMILES),apparent inhibition (interference)
1,COc1ccc(NC(=O)N(C)C[C@H]2Oc3ccc(NC(=O)C4CC4)cc3C(=O)N([C@H](C)CO)C[C@@H]2C)cc1,-15.3% (inactive)
2,COc1ccc(Cl)cc1C=CC=NNC(=O)c1ccncc1,-8.46% (inactive)
3,Cc1ccc(S(=O)(=O)Nc2ccc3c(c2)C(=O)N([C@H](C)CO)C[C@@H](C)[C@@H](CN(C)C(=O)Nc2cccc4ccccc24)O3)cc1,-13.6% (inactive)
4,C=C1c2cccc(OC)c2O[C@H](C(=O)OCC)[C@@H]1CCCCCC,-7.63% (inactive)
5,COc1cccc(CNS(=O)(=O)c2csc(C(N)=O)c2)c1,-12.8% (inactive)
6,O=C(Nc1cccc(F)c1)[C@@H]1CCCN1,-5.98% (inactive)
7,O=C(c1ccc2c(c1)OCO2)N1CCNc2ccccc2C1,-25.4% (inactive)
8,C[C@H](CO)N1C[C@H](C)[C@H](CN(C)C(=O)Nc2ccc(C(F)(F)F)cc2)Oc2c(NC(=O)c3ccncc3)cccc2C1=O,-21.4% (inactive)
9,Cc1ccccc1NC(=O)CN1C(=O)N/C(=C\c2cccn2-c2cccc(C(=O)O)c2)C1=O,6.13% (inactive)
10,N#Cc1c(-c2cccs2)nc(SCC(=O)c2ccc(Br)cc2)[nH]c1=O,-20.8% (inactive)
11,O=C(NNC(=O)c1ccc2ccccc2c1)c1ccc(Cl)cc1,-9.26% (inactive)
12,N#Cc1ccc(C(=O)Nc2cccc3cccnc23)c(F)c1,-4.88% (inactive)
13,Cc1ccc(S(=O)(=O)Nc2nc(C)cc(-n3nc(C)cc3C)n2)cc1,-5.43% (inactive)
14,O=C(CN1CCN(S(=O)(=O)/C=C/c2ccccc2)CC1)NC(=O)NCc1ccco1,-17.5% (inactive)
15,Cc1ccc(Cc2nnc(SCC(=O)Nc3ccc(C)cc3C)[nH]c2=O)cc1,-12.9% (inactive)
16,O=C(Cn1cc(/C=N/NC(=O)c2cccc(C(F)(F)F)c2)c2ccccc21)Nc1ccc(F)cc1,-10.9% (inactive)
17,CC1=NNC(=O)C1CCC(=O)N/N=C\c1cccc(Cl)c1 (stereo unspecified),-21.4% (inactive)
18,CCCc1nc(-c2cc3cc(C)ccc3[nH]c2=O)no1,-14% (inactive)
19,COc1cccc(NC(C)=[N+](C)CCNS(=O)(=O)c2ccc(Cl)cc2)c1,-6.24% (inactive)

row,Structure (SMILES),apparent inhibition (interference)
1,Cc1ccc(N=Cc2c(O)n(-c3nccs3)c(=O)c3ccccc23)c(C)c1,-22.5% (inactive)
2,O=C(CN1CCN(c2ccc(Cl)cc2)CC1)c1ccccc1,-14.5% (inactive)
3,O=C(Cn1nnc(-c2ccc3c(c2)OCO3)n1)NCc1ccco1,-12% (inactive)
4,Cc1cc(/C=C2\SC(=O)N(C)C2=O)c(C)n1-c1cccc(C(=O)O)c1,-18.6% (inactive)
5,Cc1c(CCC(=O)O)c(=O)oc2c(C)c(OCc3ccccc3Cl)ccc12,-5.7% (inactive)
6,COc1ccc2[nH]c3c(C)c4cc[n+](C)cc4c(C)c3c2c1,-5.15% (inactive)
7,NC(=O)NC(=O)CSc1nc2cc([N+](=O)[O-])ccc2n1-c1cccc(C(F)(F)F)c1,-5.7% (inactive)
8,CCOc1ccccc1/C=c1\sc2nc(-c3ccco3)nn2c1=O,-22.1% (inactive)
9,Cc1ccc(/C=C/C(=O)Nc2ccc([N+](=O)[O-])c(NC(=O)/C=C/c3ccc(C)o3)c2)o1,2.53% (inactive)
10,COc1ccc(OC)c(NC(=O)CSc2nc(-c3ccccc3)cc(=O)[nH]2)c1,-14.8% (inactive)
11,COc1ccc(OCC(=O)NNC(=O)c2ccc(-c3ccccc3)cc2)cc1,-11.5% (inactive)
12,Cc1c([N+](=O)[O-])c(N)nn1C,2.28% (inactive)
13,O=C1NN(c2ccccc2)C(=O)/C1=C/c1ccc(-c2cccc(C(=O)O)c2)o1,0.06% (inactive)
14,COc1ccc(/C=C/C(=O)OCC(=O)NC2CCCCCC2)cc1OC,5.86% (inactive)
15,Cc1ccc(CCCOC(=O)C[N+]2(C)CCCC2)cc1,-20% (inactive)
16,Cc1c(CCC(=O)O)c(=O)oc2cc(OCc3ccc(Br)cc3)ccc12,-11.7% (inactive)
17,CC1CCN(c2ccc(S(=O)(=O)Nc3cc(C(=O)O)cc(C(=O)O)c3)cc2[N+](=O)[O-])CC1,-19.7% (inactive)
18,CC(=O)Nc1ccc(N2C(=O)CCC2=O)cc1C,-12.9% (inactive)
